# Laboratory results reported in PubChem BioAssay AID624464 (National Center for Advancing Translational Sciences (NCATS), 2012).
# Out of some 360,000 compounds screened, about 810 (0.23%) were called active. The list comes from a sample in which actives are over-represented; it also holds similar structures and randomly drawn compounds. A number with no mark means an inactive call. Rule as the data show it: active = potentiation above about 50%; inconclusive = mostly about 30% to 49%; inactive = weaker than that.
# Target: D(2) dopamine receptor (Homo sapiens) (UniProt P14416)
# Sequence (P14416 whole entry, looked up): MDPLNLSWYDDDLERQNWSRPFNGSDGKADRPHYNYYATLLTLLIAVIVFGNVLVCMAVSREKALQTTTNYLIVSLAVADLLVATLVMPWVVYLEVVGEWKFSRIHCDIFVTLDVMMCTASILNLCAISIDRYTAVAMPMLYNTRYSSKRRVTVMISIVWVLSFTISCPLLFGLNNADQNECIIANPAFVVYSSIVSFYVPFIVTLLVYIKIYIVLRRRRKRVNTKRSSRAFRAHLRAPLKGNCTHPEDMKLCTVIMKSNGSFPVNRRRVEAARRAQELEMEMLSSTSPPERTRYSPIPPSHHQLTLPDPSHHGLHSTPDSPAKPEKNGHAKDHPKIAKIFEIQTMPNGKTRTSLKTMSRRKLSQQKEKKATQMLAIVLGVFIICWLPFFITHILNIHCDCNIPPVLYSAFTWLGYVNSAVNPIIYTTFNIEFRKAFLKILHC
# Assay: Beta-Arrestin HTS for Positive Allosteric Modulators of the Human D2 Dopamine Receptor: Potentiators
# Settings: DiscoveRx D2 beta-arrestin cells, luminescence, 90 min; active compounds read high; 100% = 57 uM dopamine signal
# How it was run: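 PathHunter D2 cells, attached overnight at 37 deg C, received compound in DMSO plus dopamine at EC20 (50 nM final) for 90 min at 37 deg C. Beta-arrestin recruitment was read as luminescence after 1 h with detection reagent at ambient temperature.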
row,Structure (SMILES),potentiation
1,COc1ccccc1CNC(=O)c1cc(-c2cc(Cl)ccc2C)n[nH]1,-2.11%
2,O=C(O)CCCC(=O)Nc1ccccc1-n1ccnc1,-9.58%
3,Cc1ccc(N(CC(=O)NCC2CCCO2)C(=O)CNS(=O)(=O)c2ccc(Cl)cc2)cc1 (stereo not drawn),0.715%
4,COc1ccc(N(C(=O)c2cccnc2)S(=O)(=O)c2ccc(OC)c(OC)c2)cc1,0.917%
5,Oc1ccc(-c2onc3ccc(Cl)cc23)cc1,50.4% (active)
6,O=C(CC(CC(=O)c1ccccc1)c1ccco1)c1ccccc1,-4.42%
7,COc1cccc(NC(=O)C2(C)CCN2C(=O)CCC2CCCC2)c1 (stereo not drawn),-1.05%
8,O=C1C=C(c2cccc(Br)c2)C[C@@H](c2ccc(F)cc2)C1,-7.26%
9,Cc1cc(C)cc(C(=O)N(CCc2ccccc2)C2=CC3CCC(C2)N3C)c1 (stereo not drawn),-8.31%
10,COc1ccc(C(=O)C[n+]2ccc(N)c(C)c2C)cc1,-3.23%
11,COCCNC(=O)C1CCN(C(=O)C2CC(=O)N(c3ccc(C)cc3)C2)CC1 (stereo not drawn),-6.43%
12,O=C(CCC(=O)N1CCN(S(=O)(=O)c2ccc(Cl)cc2)CC1)NCc1cccc(C(F)(F)F)c1,-1.2%
13,COc1ccc(CN(C(=O)CSc2nnc(-c3ccc(OC)c(OC)c3)o2)c2ccc(F)cc2)cc1,-14.5%
14,COc1cccc(NC(=O)C2(C)CCN2Cc2ccccc2Cl)c1 (stereo not drawn),-7.17%
15,Cc1coc2c(O)cc3c(c12)OC1(N2CCCCC2)C(=O)NCCCC31 (stereo not drawn),70.8% (active)
16,COC(=O)CNC(=O)c1ccccc1[N+](=O)[O-],-2.49%
17,CN(C)S(=O)(=O)c1ccc(N2CCCC2)c(C(=O)NCc2ccccc2)c1,-8.01%
18,CCOc1ccc(CCNC(=O)COC(=O)c2ccc(C)c(S(=O)(=O)N3CCOCC3)c2)cc1OCC,1.76%
19,S=C(Nc1cccc(Cl)c1)Nc1ccc2cn[nH]c2c1,60.4% (active)
20,CC(=O)CC[C@@H](C)O[C@@H]1OC(C)[C@H](O)CC1O (stereo partly drawn),-9.1%
21,O=C(CCNS(=O)(=O)c1ccccc1C(F)(F)F)Nc1ccncc1,0.0096%
22,O=C1Oc2ccccc2C(=O)/C1=C/c1ccccc1O,1.41%
23,O=C(NCc1cc(F)cc(C(F)(F)F)c1)C1CCC(=O)N(C2CCCC2)C1 (stereo not drawn),2.66%
